The campaign covered roughly 5,100 compounds. Fewer than 10 were called active. These entries were drawn from the full list. A number with no mark means an inactive call.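 Rule for the calls: active = inhibition above the mean inhibition over all tested compounds plus 3 SD (cut at about 75% in these data); inactive = the rest.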
Each molecule was assayed against Collagenase 3 (Homo sapiens) (UniProt P45452) (assay: MMP13 inhibitors among fluorescent compounds, confirmation, biochemical, possible fluorescent artifacts, delta fluorescence (AID 734;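 note: 0% = DMSO only wells and 100% = 8 µM reference MMP13 inhibitor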)). Settings: MMP13 fTHP FRET cleavage, delta fluorescence 4 h; stronger effect = higher value;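 each compound tested at 4 µM nominal in triplicate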.

Structure (SMILES)	inhibition
COc1ccc(CCNc2oc(-c3ccc(OC)c(OC)c3)nc2C#N)cc1	1.68%
CCCSc1n[nH]c(NC(C)=O)n1	3.35%
NC(=O)C1CCCN(S(=O)(=O)c2ccc(Br)cc2)C1 (stereo unspecified)	4.17%
Cc1oc2c(CN3CCOCC3)c(O)ccc2c(=O)c1-c1ccc(Br)cc1	6.41%
CCOC(=O)CN=C1CC(C)(C)CC2=C1Sc1ncnc(N(C)C)c1N2	8.62%
COC(=O)c1[nH]c2ccc(Cl)cc2c1NC(=O)CCN1CCN(C2CCCCC2)CC1	6.19%
CC(=O)Nc1nonc1-c1nc2ccccc2n1Cc1nnc(C)o1	4.74%
CC(C)c1nc(N2CCOCC2)c(C#N)c2c1CCC2	-3.95%
COc1cc2c(cc1OC)-c1cc(N3CCCCCC3)nc(=O)n1CC2	6.6%
O=S(=O)(Nc1ccc(-c2nc3cccnc3s2)cc1)c1cccs1	198% (active)
Cc1cc(N2CCC(C)CC2)nc2ccc(N3C(=O)CCC3=O)cc12	4.49%
c1ccc2sc(Cc3nnc4n3CCCCC4)nc2c1	4.74%
O=c1[nH]c2cc3c(cc2cc1C(c1nnnn1C1CCCC1)N1CCSCC1)OCCO3 (stereo unspecified)	1.34%
O=c1cc(CN2CCN(c3ccccc3)CC2)c2cc(O)c(-c3ccccc3)cc2o1	8.57%
COc1ccc(OC)c(-c2cc(C(=O)NCc3ccco3)no2)c1	12%
Cc1ccc(S(=O)(=O)Nc2ccccc2C(N)=O)cc1	7.43%
CCOC(=O)c1cnc2cc(Cl)c(OC)cc2c1NCC1CCCO1 (stereo unspecified)	3.77%
COC(=O)c1[nH]c2cccc(OC)c2c1NC(=O)CN1CCC(C(N)=O)(N2CCCCC2)CC1	5.66%
Cc1cc(C)c2c(N)c(C(=O)Nc3nccs3)sc2n1	-7.23%
O=C(Oc1cccnc1)c1ccco1	3.63%
CCOC(=O)N1CCC(N2C(=O)c3ccccc3C2Nc2cc(C(=O)OC)cc(C(=O)OC)c2)CC1 (stereo unspecified)	3.52%
COc1cc(OC)cc(C(=O)NCC(=O)N2CCC(C)CC2)c1	7.88%
Cc1ccc2nc(N3CCN(Cc4nnnn4Cc4ccccc4)CC3)c(C#N)cc2c1	1.5%
Cc1ccc(-n2ncc3c(=O)n(CC(=O)NCc4ccco4)cnc32)cc1C	5.2%

Structure (SMILES)	inhibition
CCCn1c(=N)c(C(=O)NCC2CCCO2)cc2c(=O)n3cccc(C)c3nc21 (stereo unspecified)	0.11%
COC(=O)c1[nH]c2ccc(C)cc2c1NC(=O)CN1CCN(Cc2ccccc2)CC1	5.26%
CCS(=O)(=O)Nc1c(C(=O)O)[nH]c2ccccc12	3.79%
CCOCCCn1c(C)nc2c(c1=O)c1nc3ccccc3nc1n2CCC1=CCCCC1	-2.22%
Cc1ccc2nc(-c3ccc(SCC(=O)O)nc3)[nH]c2c1	-13.3%
Cc1cc(=O)oc2cc(OC(C)C(=O)Nc3nccs3)ccc12 (stereo unspecified)	3.57%
COCCCNC(=O)c1ccc2nc3ccccc3c(=O)n2c1	-3.91%
O=C(NCc1cccnc1)c1cnn2ccccc12	3.72%
COCCn1c(SCc2csc(-c3ccccc3)n2)nc2ccccc21	3.46%
O=C(c1ccc(Br)o1)N1CCN(Cc2ccc3c(c2)OCO3)CC1	3.6%
Cc1cccn2c(=O)c3cc(C(=O)N4CCN(C(=O)c5ccco5)CC4)n(C)c3nc12	0.62%
N#Cc1nc(-c2cccs2)oc1N1CCN(c2ccccc2)CC1	8.02%
CC(=O)Nc1ccc(Nc2ncnc3c2cnn3-c2cccc(C)c2)cc1	8.03%
CC(=O)c1ccc(N2CCN(C(=O)c3cc(-c4ccc5c(c4)OCO5)nc4ccccc34)CC2)cc1	4.89%
CCOC(=O)Cc1c(C)nc2c(-c3ccc(Cl)cc3)c[nH]n2c1=O	17.8%
CN(C)c1ccc(-c2nn3c(C4CCCCC4)nnc3s2)cc1	4.05%
COC(=O)C1=CNC=C(C(=O)OC)C1c1cccc(OC)c1	27.7%
O=S(=O)(c1cccc(-c2cn3cc(Cl)ccc3n2)c1)N1CCOCC1	4.43%
Cc1nc2c(C(=O)O)cnn2c(C)c1Cc1ccccc1F	5.94%
CC1=CC2=NC(=O)CC(C)(C(=O)N(CC(=O)NC(C)(C)C)C3CCCC3)N2C=C1 (stereo unspecified)	2.69%
CCCCOC(=O)Cc1c(O)c2ccccc2[nH]c1=O	0.98%
CCOC(=O)c1oc2cccc(OCC(O)CNC(C)C)c2c1C (stereo unspecified)	-6.29%
O=S(=O)(NC1c2cccc3cccc(c23)C1N1CCNCC1)c1ccccc1 (stereo unspecified)	8.95%
CS(=O)(=O)N1CCc2cc(C(=O)N3CCOCC3)ccc21	5.36%

Structure (SMILES)	inhibition
CCCOc1ccccc1-c1nc2c([nH]1)c(=O)[nH]c(=O)n2C	-0.35%
CCOC(=O)c1oc2cccc(OC(C)=O)c2c1C	8.37%
COc1ccc(-c2cc(C(F)(F)F)nc(SCC(=O)NCc3ccco3)n2)cc1OC	8.84%
CN1CC=C2C(C#N)=C(N)C(C#N)(C#N)C(CCc3ccccc3)C2C1 (stereo unspecified)	5.88%
COc1cc(OC)cc(-c2nnc(Nc3nc4c(F)cccc4s3)o2)c1	95.7% (active)
COc1ccc(-c2nnc(Nc3nc4c(OC)cccc4s3)o2)c(OC)c1	34.9%
COCCNC(=O)c1cc2c(-c3ccccc3F)nn(C)c2s1	-5.47%
CCCc1cc(=O)oc2cc(C)c3c(C)coc3c12	-8.56%
Cc1cccc(-n2c(=O)[nH]c3c(C(N)=O)nc(-c4ccccc4Cl)nc32)c1	6.92%
CN1CCN(CCCNC(=O)Nc2cccc3ccccc23)CC1	4.59%
O=C(Cc1ccccc1)Nc1ccc2oc(-c3cccnc3)nc2c1	-8.29%
COC(=O)c1c(-n2cnnn2)sc(C)c1C	2.3%
COc1cc2ccccc2cc1C(=O)OCC(=O)N1CCOCC1	6.42%
COc1cc2c(cc1OC)CN(C(=O)NS(=O)(=O)c1ccc(C)cc1)CC2	6.18%
O=C(CC1Nc2ccccc2NC1=O)NC1CCCCC1 (stereo unspecified)	4.1%
COc1ccc(C2C(C(=O)N3CCN(c4ccccn4)CC3)CC(=O)N2c2ccc(OC)cc2)cc1 (stereo unspecified)	1.09%
Oc1ccc(N=Cc2ccc(-c3cccs3)s2)cc1	90.8% (active)
C=C(Cl)COc1ccc2c(CC)cc(=O)oc2c1	6.13%
Cc1ccc2c(c1)-c1cc(C)nn1C(c1ccc3c(c1)OCO3)N2 (stereo unspecified)	6.53%
COc1ccc(-c2nnc(Nc3nc4c(OC)cccc4s3)o2)cc1	7.97%
O=C(NCCN1CCOCC1)c1cc2ccccc2[nH]1	3.77%
COc1ccccc1-c1nnc(Nc2nc3c(OC)cccc3s2)o1	2.8%
CCOc1ccc(C2C(C(=O)OC)=CN(CCOC)C=C2C(=O)OC)cc1	-14.5%
O=C1NC(c2ccco2)Nc2ccccc21 (stereo unspecified)	-3.14%

Structure (SMILES)	inhibition
N=C1C(c2nc3ccccc3c(=O)[nH]2)=C(O)CN1CCc1ccccc1	-5.72%
CCOC(=O)N1CCC(NC(=O)c2cc3c(-c4cccc(OC)c4)nn(C)c3s2)CC1	1.92%
COC(=O)c1nn(-c2ccc(-c3ccccc3)cc2)cc1O	-1.13%
c1nc2sc3c(c2c2nnnn12)CCCC3	2.51%
COc1ccc(-c2noc(CCC(=O)NCc3cccnc3)n2)cc1	-0.6%
COc1cc2cc(CN(CCN3CCCC3)C(=O)Nc3ccc(F)cc3)c(=O)[nH]c2cc1OC	1.27%
CC(C)CCNC(=O)C(c1ccco1)N(Cc1ccccc1)C(=O)c1snc(C(N)=O)c1N (stereo unspecified)	2.54%
CCOC(=O)c1cccnc1SCc1cc(=O)n2ccccc2n1	3.91%
Fc1cccc2sc(Nc3nnc(-c4ccco4)o3)nc12	0.58%
N#Cc1nc(-c2ccccc2F)oc1NCc1ccccc1	-7.81%
c1ccc(-c2noc(-c3cccc4ccccc34)n2)nc1	6.64%
Cc1onc(-c2ccccc2)c1C(=O)Nc1nnc(-c2ccncc2)s1	-3.75%
O=c1c2[nH]c3ccccc3c2ncn1Cc1cccnc1	5.84%
Cc1cccc(-n2c(SCCC(=O)O)nnc2-c2cccs2)c1C	6.84%
COc1ccc(-c2ccc(-c3noc(-c4ccccc4)n3)c(OC)n2)cc1	5.4%
COc1ccc(C(=O)NCc2nnc(SC)n2C2CCCCC2)cc1	-1.48%
CC1(C)Cc2c(C#N)c(N3CCN(C(=O)c4ccco4)CC3)nc(Cc3ccccc3)c2CO1	-9.09%
O=C(Nc1ccon1)c1cnc2sccn2c1=O	3.24%
COCCCNC(=O)CSC1=Nc2ccccc2C2=NC(CC(=O)NCc3ccccc3)C(=O)N12 (stereo unspecified)	0.89%
COc1cccc(-c2nnc(Nc3nc4c(F)cccc4s3)o2)c1	104% (active)
CCOC(=O)COc1ccc(-c2nnc(-c3ccccc3)o2)cc1	-0.26%
O=C(CCSc1nnc2ccccn12)Nc1ccc(F)cc1	3%
CCn1c(=O)c2cc(C(=O)N3CCOCC3)sc2c2ccccc21	-2.27%
COc1ccccc1Nc1nc(-c2cccs2)cs1	4.53%
